Laboratory results: PubChem BioAssay AID1508600 (Functional Genomics Laboratory (NCATS/FGL), 2020)
In all, about 53,000 sequences went through this assay and about 3,700 (7%) were called active. Many of the other results were omitted from the sample, so actives are more common in it than they were. A number with no mark means an inactive call.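 How the source made its calls: active means gene knockdowns whose robust z-score for IL-1 alpha signal is at least 2 or at most -2, so actives lie on both sides; inactive means the rest.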

Assay: Components of the Cytosolic LPS Sensing Pathway: Gene Identification via Genome-wide siRNA Screen;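 further: robust z of the log signal after scaling to non-targeting control siRNA wells of the plate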
Conditions: RAW264.7 macrophages, IL-1a HTRF, actives lie on both sides, screened at 100 nM (by protocol), cells primed 5 h with Pam3CSK4 first
Outline: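 Knockdown: 100 nM siRNA, 48h, RAW264.7. Stimulation: Pam3CSK4 5 h, then LipidA via TransIT-TKO 24 h. Output: supernatant IL-1a HTRF, negative-control-normalized, log robust z-score; viability by CellTiter-Glo.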

| Sequence | z-score |
| --- | --- |
| GGCACUCAACACCUGUAUATT against Olfr640 | -1.34 |
| GCUGGUGCAUUACUGAGGUTT against Olfr69 | 0.434 |
| CCAAAACAACCACAAGUAGTT against Zfp385c | -2.96 (active) |
| GGAUGUGAUCCUACUGACATT against Tmem208 | 0.793 |
| GCACGUCCUCGAUCUCUGUTT against Extl3 | -0.705 |
| GGAGCAGAGAAACUUCUCGTT against Gigyf1 | -2.09 (active) |
| CCUCACCCUUUCCAAAAAATT against Polr2f | -1.03 |
| GGACAAGCUAAGCAUUGAGTT against Atp6ap1 | -1.45 |
| GGAUGAUGUUCCCAUGCAATT against Cdca7l | -0.45 |
| GGAGACAAUGGACAAGAAGTT against Dnal4 | 0.272 |
| GGCUCAAAGCCAAUCUGAATT against Recql4 | 2.06 (active) |
| GGUGGAGAAGAGUUUCUGCTT against Gpr132 | 0.375 |
| CGUGAGGUUAUGAUGUAUUTT against Gm5444 | -1.3 |
| GCAGCUCUGCGGAAGCUUUTT against Olfr1350 | -0.505 |
| GGUAUACAUGCUUCUCUCUTT against Olfr610 | -0.569 |
| GGGAUAAAGAUGAAGAACUTT against Tmem167b | 1.31 |
| GGAGUAUUAUGAAGUGUUGTT against Aip | 0.108 |
| GGAGGGAAGCGAGAGUUUUTT against Emilin2 | 2.25 (active) |
| GCUCCUACUACUGCUUUGCTT against Crem | 0.979 |
| GGCCCUUACUUCCACAUCATT against Fam104a | -0.711 |
| GGAAGUGGCCUUAAAGUAUTT against Arhgef37 | -1.67 |
| GGCACAGAAUAUCCACCACTT against Olfr283 | -1.01 |
| GGCCGAAAGAUAAAAACAGTT against Rad51d | 0.173 |

| Sequence | z-score |
| --- | --- |
| GGAGGAAGAAACAACAAUGTT against Calhm5 | 0.76 |
| CCAAAUUGCUGACUUAUUCTT against Ccna2 | 0.794 |
| GGAUCCUGUCCACAAGCACTT against Astn1 | 0.519 |
| GGGAAGCACAAGGUUUAGUTT against Brca1 | 0.531 |
| GCAUUACUAAUCAAAGUGGTT against Abcb1b | -0.78 |
| GGAGAAGGUGCUCAAGUUGTT against Henmt1 | -2.45 (active) |
| CGCCAGAGUGCAUAGUCUUTT against Mindy2 | 1.94 |
| GCAGAGGAUAUAAAACAAGTT against Pde2a | -0.86 |
| GGGAUUUAAAAGGAAAUGUTT against Gbp7 | -1.05 |
| GGACCUCAGUCACUUCCAATT against Etv4 | 2.93 (active) |
| GGUUGUUAGGAAUCGAUCCTT against Rps26 | 0.964 |
| GCACACCUAUGUCCACUCUTT against Aars | -0.923 |
| GACCACUUCCUUCUAUGCCTT against Slc35c1 | -2.07 (active) |
| GGCACUCCUCUUUGUUUUCTT against Olfr414 | -1.82 |
| GGAGUUUCUGGAAUGCAGGTT against Sec22c | 0.741 |
| CCUGUGUCAAUCCUGUGCATT against Ifitm7 | 0.0113 |
| GGGAGUGCCUGGGUUUGUATT against Dusp28 | 3.19 (active) |
| GCUAAGUACGUUCAUGGCATT against Gba | 0.571 |
| GCUUAUAGUUCAGUUUUUGTT against Ints8 | 0.835 |
| CGAUAUUUAUCAUGAGUGCTT against Nlrp9c | -1.9 |
| CCAUCUCUUACUAUCCAUGTT against Cmbl | -1.03 |
| GCCUUGAUCCUACUGUAACTT against Amigo3 | 2.12 (active) |
| GCAACACCAGAGUAUGUUATT against Cldn34b3 | 0.794 |

| Sequence | z-score |
| --- | --- |
| GCAGUUGAGACAAUAUGUCTT against Trim31 | -1.8 |
| GGUACAAGACUGUCAUGUGTT against Mrpl3 | 0.356 |
| CCCAUGAUGCCAUCUUUAATT against 2410002F23Rik | -1.03 |
| GGCUAUCUACCAUUAUAUGTT against Ifit2 | -0.607 |
| GGUGGUAUCUGUAUUCUAUTT against Olfr1106 | 2.6 (active) |
| GGAGUCAACUUGUGAGGGUTT against Lrp8 | -0.48 |
| CCUAGACAAUACUUGCCUGTT against Gpr180 | 0.873 |
| GGAUAAAGCCACAUUUGGUTT against Apoh | -0.483 |
| GGACCACAGAAGUUCUCAUTT against Pira2 | -2.88 (active) |
| GGUUCAAAGUUCUAGCUAATT against Adss | -0.25 |
| GCGAUAUUAACUAUGGAGATT against Gpr149 | -0.601 |
| GCCAUACACAGUGGCAUAATT against Zfp811 | 0.395 |
| CGGUCAUUAAAACUUACAGTT against Hells | 2.69 (active) |
| GGAACCAACAGAGAAAACUTT against Hr | 0.317 |
| GGAGCAAUUGAGAAAGAAGTT against Moap1 | 0.508 |
| GCCAUAGGCUCAUCUUUACTT against Ankib1 | -1.61 |
| CCCUCCAGUAAAUUUUAAGTT against Sox6 | 1.7 |
| GGUGGUUACCAUAGCUGGUTT against Arid2 | 1.67 |
| GGCCAACUUCGAAGAAAAGTT against Mrpl52 | 0.192 |
| GGAGCAGAUUAAAUCCCUGTT against Krt8 | 2.46 (active) |
| GGCCAUGAAUCUUGUUGGGTT against Scg5 | -0.684 |
| GGCAAAGACAAGAAGCUGUTT against Drap1 | -0.445 |
| GCAGGAAUGCGGUAUAAACTT against Inpp5f | 0.707 |
